Only some compounds are listed: those with a hit (about 0.32% of all), similar ones and a draw of the others.
TRPV1 agonist: agonists of human vanilloid receptor 1 (TRPV1); TRPV1-expressing cells, Fluo-8 calcium influx, agonist mode; activation, % at 8.33 µM; actives 0.19% (n = 320,000); AID 540275; in the data active = activation above about 80%; inconclusive = between about 30% and that limit; note: 0% is about no effect
Target sequence (Q8NER1 whole entry, looked up): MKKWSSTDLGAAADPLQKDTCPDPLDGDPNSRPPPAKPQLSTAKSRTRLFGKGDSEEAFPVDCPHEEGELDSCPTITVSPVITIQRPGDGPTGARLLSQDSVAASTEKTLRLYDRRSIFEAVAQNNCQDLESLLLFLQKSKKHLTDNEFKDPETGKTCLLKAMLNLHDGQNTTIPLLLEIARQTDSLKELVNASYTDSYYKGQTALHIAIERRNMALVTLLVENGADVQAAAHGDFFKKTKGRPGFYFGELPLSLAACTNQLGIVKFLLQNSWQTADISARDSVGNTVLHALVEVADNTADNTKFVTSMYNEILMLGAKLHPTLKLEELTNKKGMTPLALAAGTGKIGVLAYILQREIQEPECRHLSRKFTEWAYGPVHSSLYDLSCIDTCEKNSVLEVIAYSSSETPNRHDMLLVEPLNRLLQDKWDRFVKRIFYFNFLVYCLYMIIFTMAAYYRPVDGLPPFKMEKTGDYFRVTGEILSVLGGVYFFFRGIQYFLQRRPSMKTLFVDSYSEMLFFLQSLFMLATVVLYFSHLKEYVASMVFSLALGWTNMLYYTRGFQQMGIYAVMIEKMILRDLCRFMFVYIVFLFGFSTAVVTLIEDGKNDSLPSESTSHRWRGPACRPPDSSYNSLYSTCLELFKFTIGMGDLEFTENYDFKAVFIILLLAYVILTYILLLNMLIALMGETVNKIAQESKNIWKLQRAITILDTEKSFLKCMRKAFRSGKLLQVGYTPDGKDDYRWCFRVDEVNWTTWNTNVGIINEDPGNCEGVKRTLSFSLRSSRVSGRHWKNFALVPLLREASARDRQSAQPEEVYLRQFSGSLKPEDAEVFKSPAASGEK
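TRPV1-expressing cells were cultured overnight at 35.5C and loaded with Fluo-8 calcium dye for 40 to 90 min at room temperature. After a 10 s baseline, compound was added and calcium influx was read kinetically for 3 min (ex 480/em 520 nm).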
CXXC DNA block: blocks binding of human MLL CXXC domain to DNA | MLL-CXXC / FITC-HOXA9 DNA fluorescence polarization | Potency, µM (doses to about 115 µM), inactives show at the highest dose activity change, negative = inhibition, actives largely listed as inhibitors | actives 0.037% (n = 290,000) | AID 2662; active = well fitted inhibition curve with a large enough effect in the polarisation, with a control signal flat, not every such curve was filed as active; inconclusive = small, poorly fitted or top-dose-only effect, or effect the other way, or a change in a side signal; inactive = no such curve, though single readings can be large or run the other way; the % refers to the polarisation; note: potency is the fitted concentration of half-maximal effect
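Steps: dispense CXXC domain solution (7 uM) → pin compounds or unlabeled HOX-A9 DNA control → 5 min ambient → add FLSN-HOX-A9 solution (50 nM) → spin → 30 min ambient → fluorescence polarization. Tris pH 7.5/NaCl/DTT/BSA buffer.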
Menin-MLL TR inh: displaces Texas Red mutant MLL peptide from human menin; Potency, µM (doses to about 61.6 µM), for inactives: at the top dose FP activity change, negative = inhibition, most hits filed as inhibitors; actives 0.23% (n = 270,000); O00255; Menin + Texas Red MLL mutant peptide, fluorescence polarization; active = well fitted inhibition curve with a large enough effect in the polarisation, with a control signal flat, not every such curve was filed as active; inconclusive = small, poorly fitted or top-dose-only effect, or effect the other way, or a change in a side signal; inactive = no such curve, though single readings can be large or run the other way; the % refers to the polarisation; note: potency is the fitted concentration of half-maximal effect; % of control where 0% means no effect
Menin-MLL FL inh: menin-MLL binding inhibition, fluorescein peptide | Fluorescence polarization, fluorescein-MLL peptide displacement from menin | FP activity change, % at 61.4 µM | 290,000 tested, under 10 active | AID 1766; active = well fitted curve in the direction sought with a large enough effect in the polarisation, not every such curve was filed as active; inconclusive = small, poorly fitted or top-dose-only effect, or effect the other way, or a change in a side signal; inactive = no such curve, though single readings can be large or run the other way; the % refers to the polarisation; note: % of control where 0% means no effect
TRPV1 potentiator: potentiators of human vanilloid receptor 1 (TRPV1); TRPV1-expressing cells, Fluo-8 calcium influx, capsaicin EC20 potentiation; Q8NER1; potentiation, % at 8.33 µM; actives 0.02% (n = 320,000); in the data active = potentiation above about 80%; inconclusive = between about 30% and that limit; note: 0% is about no effect
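Cells expressing TRPV1 were dye-loaded with Fluo-8 and read kinetically: 10 s baseline, 3 min after compound (agonist portion), then 2 min after EC20 capsaicin (allosteric enhancer portion). Calcium-bound dye fluorescence at 480/520 nm.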
MLL CXXC FP-Fl: disrupts human MLL CXXC domain binding to DNA; actives 70% (n = 200); shares compounds with CXXC DNA block; MLL CXXC-DNA binding, fluorescein FP; Potency, µM (series often up to 345 µM), for the others: at the highest dose activity change, negative = inhibition, hits mostly inhibitors; note: potency is the fitted concentration of half-maximal effect; nearly all actives have a fitted effect of over 80% in size
MLL CXXC TxRed: inhibitors of human MLL CXXC domain-DNA interaction, Texas Red format. shares compounds with CXXC DNA block. actives 40% (n = 200). Potency, µM (highest dose often 345 µM), inactives show at the top dose activity change, negative = inhibition, hits mostly inhibitors. MLL CXXC-DNA binding, Texas Red fluorescence polarization; note: potency is the fitted concentration of half-maximal effect; % is set by controls: 0 for no effect and ±100 for the full control effect; nearly all actives have a fitted effect of over 75% in size
MLL CXXC HTRF: disrupts human MLL CXXC domain binding to DNA by HTRF | shares compounds with CXXC DNA block | MLL CXXC-DNA binding, HTRF, biochemical | Potency, µM (titrated, usually from 172 µM), for the others: at the top dose activity change, negative = inhibition, usual class: inhibitors | actives 30% (n = 210) | AID 624162; note: % is set by controls: 0 for no effect and ±100 for the full control effect; nearly all actives have a fitted effect of over 80% in size
Starred values were filed as active, the others as inactive; ? = inconclusive; nt = no result shown; ! = repeats disagree; [ ] = remark or other dose. Unless noted, calls come from the whole dose curve; as a rule, active = well fitted inhibition curve with a large enough effect; inconclusive = small, poorly fitted or top-dose-only effect; inactive = no such curve, though single readings can be large or run the other way.

SMILES | TRPV1 agonist | CXXC DNA block | Menin-MLL TR inh | Menin-MLL FL inh | TRPV1 potentiator | MLL CXXC FP-Fl | MLL CXXC TxRed | MLL CXXC HTRF
CC1=NN(c2ccccc2)C(=O)/C1=C/c1cccc(C)c1 | 1 | ? | ? | ? | -12 | 45µM* | ? | -27%
Cc1ccc(S(=O)(=O)NC2OC(=O)C(Cl)=C2Cl)cc1 (configuration not stated) | 0 | ? | 11% | 2 | 3 | 89µM* | 142µM* | 49µM*
COc1ccc(NC(=O)C2CCCN(c3ncccn3)C2)cc1 (configuration not stated) | 28 | 2% | 3% | 3 | -23 | nt | nt | nt
COc1ccc(-c2nc3c(c4c2C[C@H](c2ccccc2)OC4)CN(C(=O)c2cc(I)ccc2F)CC3)c(C)c1 | nt | nt | -8%[11.7 µM] | -1[11.7 µM] | nt | nt | nt | nt
O=C(CCC(=O)OCC(=O)c1ccccc1)Nc1cccc2cccnc12 | 0 | -1% | -13% | 2 | 4 | nt | nt | nt
CC(C)Cn1c(SCC(=O)NCc2ccco2)nnc1-c1ccncc1 | -2 | ? | 5% | 0 | 4 | 1.6µM* | -5% | 0%
CC(C)CCOc1ccc(N)cc1 | nt | nt | -17% | -2 | nt | nt | nt | nt
CCc1cccc(NC(=O)CSC2=NS(=O)(=O)c3ccccc32)c1 | 10 | 32µM* | -11% | 3 | -6 | 89µM* | 113µM* | 15µM*
COC(=O)c1ccccc1NC1=C/C(=N\S(=O)(=O)c2ccc(C(=O)O)cc2)c2ccccc2C1=O | -3 | 16µM* | nt | nt | 22 | 5µM* | 142µM* | -72%
Cc1cc(-c2ccccc2)c2c3c(cn2n1)c(=O)n(C)c(=O)n3C | 5 | 3% | -6% | 1 | -34 | nt | nt | nt
COc1cc2c(cc1CC=C(C)C)C(=O)C[C@@H](c1ccc(O)cc1)O2 | nt | nt | 74% | 21 | nt | nt | nt | nt
CN(C)CCOc1nc(-c2ccccc2)nc2c1oc1ccccc12 | -2 | 35µM* | -11% | 3 | 5 | 126µM* | ? | -9%
O=c1c(-c2ccc(O)cc2)coc2cc(O[C@@H]3O[C@H](CO)[C@@H](O)[C@H](O)[C@H]3O)cc(O)c12 | nt | nt | -3% | 2 | nt | nt | nt | nt
C=CCOC(=O)N[C@H](c1ccccc1)C(C(C)=O)C(C)=O | nt | nt | -8% | 2 | nt | nt | nt | nt
Cc1cc(-c2ccccc2)c2c3c(c(-c4ccccc4)n2n1)c(=O)n(C)c(=O)n3C | 2 | 50µM* | 4% | ? | -4 | -43% | 16% | 9%
CC(/C=C1\NC(=S)NC1=O)=C\c1ccccc1 | 11 | 45µM* | -29% | 4 | -11 | 0.13µM* | ? | 53%
Cc1nn(C)c(C)c1N1C(=O)c2cccc3c(Br)ccc(c23)C1=O | 0 | -11% | 6% | 0 | ? | nt | nt | nt
C=Cc1c(C)c2cc3[nH]c(cc4nc(cc5nc(cc1[nH]2)C(C)=C5CCC(=O)O)C(CCC(=O)O)=C4C)c(C)c3C=C | 0 | 20µM*! | ? | -2 | -15 | ? | 45µM* | 39µM*
O=c1c(Cl)c2oc3ccccc3nc-2c2ccccc12 | 13 | 32µM* | ? | ? | 17 | 113µM* | ? | 40%
CCCCCCCCCCCCCCOS(=O)(=O)O | nt | nt | -9% | 1 | nt | nt | nt | nt
O=C(NCCc1ccccc1)c1ccc(CS(=O)(=O)c2ccc(Cl)cc2)o1 | ? | -1% | -6% | -1 | -14 | nt | nt | nt
Cc1cc(=O)oc2cc(NC(=O)[C@H](CCCCN)NC(=O)[C@H](CC3CCCCC3)NC(=O)OCC3c4ccccc4-c4ccccc43)ccc12 | nt | nt | 9% | 29 | nt | nt | nt | nt
CN(C)C1=C(Cl)C(=O)N(c2ccc(Cl)c(Cl)c2)C1=O | 3 | ? | nt | -19 | 0 | 179µM* | 44% | ?
CCc1nnc(NC(=O)CSc2nnc(-c3ccc(NS(=O)(=O)c4ccccc4)cc3)o2)s1 | 1 | ? | 6% | 2 | -10 | ? | 9% | -11%
Nc1nc2c(s1)CCc1c-2cnn1-c1ccccc1 | 5 | 32µM* | -18% | -1 | -2 | ? | ? | 31µM*
SMILES | TRPV1 agonist | CXXC DNA block | Menin-MLL TR inh | Menin-MLL FL inh | TRPV1 potentiator | MLL CXXC FP-Fl | MLL CXXC TxRed | MLL CXXC HTRF
Cc1cc(N2CCCC(C(=O)Nc3cccc(Cl)c3)C2)n2ncnc2n1 (configuration not stated) | ? | 6% | 14% | 1 | -18 | nt | nt | nt
CCn1c(CSc2ncn[nH]2)nc2cc(C(=O)O)ccc21 | -5 | ? | nt | 5 | 27 | 62% | 126µM* | 3%
COc1cc(/C=C2/C(=O)c3cccc([N+](=O)[O-])c3C2=O)c(Br)cc1O | -5 | 28µM* | ? | 4 | 0 | 40µM* | 80µM* | ?
CC(=O)c1c(O)cc(O)cc1CC(=O)O | 0 | ? | nt | nt | 9 | 142µM* | 0% | 2%
Cc1ccc(C(=O)NCCc2ccncc2)cc1 | 10 | -8% | 3% | 2 | -8 | nt | nt | nt
O=C1C2C(c3ccccc3)CC=CC2[C@H](c2ccc(C(F)(F)F)cc2)N1Cc1ccccc1 (some centres not stated) | 4 | ? | nt | -1 | -13 | 22µM* | 36% | 195%
CC[C@H](C)[C@H](N)C(=O)N[C@@H](CCCNC(=N)N)C(=O)N[C@@H](CCC(N)=O)C(=O)NCC(=O)N1CCC[C@H]1C(=O)N[C@@H](CCCCN)C(=O)N[C@@H](CCC(=O)O)C(=O)N1CCC[C@H]1C(=O)N[C@@H](Cc1ccccc1)C(=O)N[C@@H](CCCNC(=N)N)C(=O)N[C@@H](CC(=O)O)C(=O)N[C@@H](Cc1ccc(O)cc1)C(=O)N[C@H](C(=O)N[C@@H](CC(=O)O)C(=O)N[C@@H](CCCNC(=N)N)C(=O)N[C@@H](Cc1ccccc1)C(=O)N[C@@H](Cc1ccc(O)cc1)C(=O)N[C@@H](CCCCN)C(=O)N[C@H](C(=O)N[C@@H](CC(C)C)C(=O)O)[C@@H](C)O)C(C)C | nt | nt | 10% | 0 | nt | nt | nt | nt
CCc1ccc(S(=O)(=O)/N=C2\C=C(Nc3ccc(C(=O)O)cc3)C(=O)c3ccccc32)cc1 | ? | 13µM* | ? | -13 | 16 | 40µM* | ? | 158%
Cc1ccc(Sc2ccc(/C=C3/C(=O)NN(c4ccccc4)C3=O)o2)cc1 | 12 | ? | nt | 18 | 4 | 8µM* | 33% | -1%
Cc1ccc(-c2nc3ccccn3c2NCc2ccc3c(c2)OCO3)cc1 | 2 | 2% | -3% | 3 | 19 | nt | nt | nt
CCCCn1cc[n+](C)c1 | nt | nt | -14% | -3 | nt | nt | nt | nt
O=C(CNC(=O)c1cccs1)c1ccc(Cl)cc1 | 23 | 4% | 0% | 0 | -22 | nt | nt | nt
COc1ccccc1C1(O)CCN(CCCn2c3ccccc3c3ccccc32)CC1 | nt | nt | 4% | 3 | nt | nt | nt | nt
Cc1ccsc1C=C1C(=O)c2ccccc2C1=O | 0 | ? | ? | 0 | 2 | 10µM* | -4% | 14%
COc1ccc(C2=Nn3c(nnc3-c3ccccc3OC)SC2)c(OC)c1 | nt | nt | -8% | -5 | nt | nt | nt | nt

Assay outcomes from PubChem BioAssay.
